High-throughput results deposited in PubChem BioAssay by The Scripps Research Institute Molecular Screening Center.
Only some compounds are listed: those with a hit (about 2.2% of all), similar ones and a draw of the others.
sPLA2-III inh = Blocks human group III sPLA2 activity; inhibition, % at 12.2 µM; Q9NZ20; QFRET BODIPY PC-A2 liposome hydrolysis, fluorescence; 370,000 compounds, 0.56% hits;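 active = inhibition above mean plus 3 SD of compounds lying within the high and low control bounds, cut at about 19% in these data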
Target sequence (Q9NZ20 whole entry, looked up): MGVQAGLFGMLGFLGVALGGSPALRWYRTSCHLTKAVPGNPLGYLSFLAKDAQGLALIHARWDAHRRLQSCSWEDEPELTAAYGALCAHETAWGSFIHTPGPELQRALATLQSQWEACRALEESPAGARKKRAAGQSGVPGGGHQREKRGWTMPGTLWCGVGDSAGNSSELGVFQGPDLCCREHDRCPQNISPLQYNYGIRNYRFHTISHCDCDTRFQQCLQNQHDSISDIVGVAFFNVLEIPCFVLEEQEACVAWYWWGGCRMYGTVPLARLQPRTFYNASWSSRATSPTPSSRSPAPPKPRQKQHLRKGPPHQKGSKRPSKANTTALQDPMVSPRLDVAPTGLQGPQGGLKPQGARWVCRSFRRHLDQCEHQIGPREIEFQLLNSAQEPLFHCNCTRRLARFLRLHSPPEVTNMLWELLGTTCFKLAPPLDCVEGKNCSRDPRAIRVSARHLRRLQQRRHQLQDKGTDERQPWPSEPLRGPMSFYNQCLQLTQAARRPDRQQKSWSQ
OPRM1-OPRD1 inv = mu-delta opioid heterodimer inverse agonism; 340,000 compounds, 0.21% hits; inhibition, % at 9.3 µM; P35372+P41143; cell-based MOR-DOR heterodimer luminescence; AID 504357; in the data active = inhibition above about 22%, passing the limit was not always enough
HTR5A inv ctr = HTR5A inverse agonism, opioid heterodimer counter-screen. HTR5A cell line, luminescence. 340,000 compounds, 0.083% hits. inhibition, % at 9.3 µM. AID 504634. P47898; in the data active = inhibition mostly above about 23%, no sharp cut-off; inactive = mostly below about 18%
HTR5A ag = activates human HTR5A in OPRM1-OPRD1 agonist counter-screen. P47898. HTR5A agonist assay, luminescence, cell-based. activation, % at 9.3 µM. 340,000 compounds, 0.61% hits. AID 504692; in the data active = activation mostly above about 9.5%, no sharp cut-off; inactive = mostly below about 7.6%
m5-HT2A agonist = agonists of mouse serotonin 5-HT2A receptor (HTR2A) | P35363 | CHO-K1 mHTR2A beta-arrestin complementation, luminescence; percent of 30 µM serotonin response | activation, % at 7.6 µM | 360,000 compounds, 0.66% hits | AID 624169;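 active = activation above a run cutoff, the mean activation of all tested compounds plus 3 SD, cut at about 14% in these data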
MOR-DOR ag = OPRM1-OPRD1 heterodimerization agonism; P35372+P41143; cells, luminescence; activation, % at 9.3 µM; 340,000 compounds, 0.3% hits; AID 504326; in the data active = activation above about 18%
MOR-DOR inv conf = confirmation of human OPRM1-OPRD1 heterodimerization inverse agonists | shares compounds with OPRM1-OPRD1 inv | cells expressing OPRM1/OPRD1 heterodimer, luminescence | inhibition, % at 9.3 µM | 580 compounds, 20% hits | AID 504900; in the data active = inhibition above about 32%
HTR5A inv ctr2 = HTR5A inverse agonism, opioid heterodimer counter-screen; shares compounds with OPRM1-OPRD1 inv; HTR5A-expressing cells, luminescence; inhibition, % at 9.3 µM; 580 tested, under 10 active; call rule not given here
Of the large screens only hits and unclear results are named; the others gave an inactive call (follow-up assays come after a bar, where shown).

O=C(CNC(=O)C1CCCCC1)OCC(=O)c1ccc(F)cc1	none
CN(C)c1ccc(N=Nc2ccccc2C(=O)OCC(=O)NCC2CCCCC2)cc1	none
O=C1N=c2ccccc2=C1c1c(O)n(-c2cccc(F)c2)[nH]c1=O	OPRM1-OPRD1 inv 36.5 | MOR-DOR inv conf inactive | HTR5A inv ctr2 inactive
NC(N)=NS(=O)(=O)c1ccc(N=C2C(=O)Nc3ccccc32)cc1	OPRM1-OPRD1 inv 53.3 | MOR-DOR inv conf 70.0 | HTR5A inv ctr2 inactive
CC(C)C(=O)Nc1nnc(NC(=S)Nc2ccccc2)s1	OPRM1-OPRD1 inv 36.0 | MOR-DOR inv conf 33.8 | HTR5A inv ctr2 inactive
O=C1C(=O)N(CCN2CCCCC2)c2ccccc21	OPRM1-OPRD1 inv 71.9 | MOR-DOR inv conf 73.6 | HTR5A inv ctr2 inactive
CCC(=O)Oc1ccc(C(=O)Nc2cccc(C(=O)NCC(C)C)c2)cc1	OPRM1-OPRD1 inv 32.4 | MOR-DOR inv conf inactive | HTR5A inv ctr2 inactive
O=C(CN1C(=O)C2C3C=CC(C3)C2C1=O)OCC(=O)c1ccc(Cl)c([N+](=O)[O-])c1 (stereo unspecified)	OPRM1-OPRD1 inv 77.9 | MOR-DOR inv conf 83.8 | HTR5A inv ctr2 inactive
Cc1ccccc1CN1CCC(n2nccc2NC(=O)CCCc2ccccc2)CC1	none
O=C(COC(=O)c1cnccn1)c1cccc([N+](=O)[O-])c1	OPRM1-OPRD1 inv 65.5 | MOR-DOR inv conf inactive | HTR5A inv ctr2 inactive
Oc1c(Cl)cc(Cl)c2cccnc12	none
Cc1csc(NC(=O)CSc2nnc(-c3ccco3)n2C)n1	none
COc1ccc(S[C@]2(C(=O)N3CCOCC3)CC(=O)N(c3ccsc3)[C@@H]2c2ccc(OC)cc2)cc1	none (no result: OPRM1-OPRD1 inv, HTR5A inv ctr, HTR5A ag, m5-HT2A agonist, MOR-DOR ag)
CC(=O)Nc1ccc(O)c(-c2nc3ccccc3s2)c1	OPRM1-OPRD1 inv 26.4 | MOR-DOR inv conf inactive | HTR5A inv ctr2 inactive
Cc1ccc(OCC(=O)OCC(=O)c2cccc([N+](=O)[O-])c2)cc1C	OPRM1-OPRD1 inv 43.8 | MOR-DOR inv conf inactive | HTR5A inv ctr2 inactive
CCSc1nnc2c(n1)OC1(CCCC1)Nc1ccccc1-2	none
O=C(CNC(=O)C1CCCCC1)OCC(=O)c1cccc(Cl)c1	OPRM1-OPRD1 inv 35.8 | MOR-DOR inv conf inactive | HTR5A inv ctr2 inactive
COC(=O)[C@H](CC(C)C)N1Cc2nnn(Cc3ccc(C)cc3)c2-c2cc(F)ccc2S1(=O)=O	none (no result: OPRM1-OPRD1 inv, HTR5A inv ctr, HTR5A ag, m5-HT2A agonist, MOR-DOR ag)
Nc1ccc(C(=O)OCC(=O)c2cccc([N+](=O)[O-])c2)cc1	none
Cc1nnsc1C(=O)NNc1ccc(C(C)(C)C)cc1	OPRM1-OPRD1 inv 77.0 | MOR-DOR inv conf inactive | HTR5A inv ctr2 inactive
O=C(CN1C(=O)C(=O)c2ccccc21)c1ccccc1	OPRM1-OPRD1 inv 52.2 | MOR-DOR inv conf inactive | HTR5A inv ctr2 inactive
N#Cc1cc(F)cc(OC[C@@H](O)CN2CCC(C(O)(c3ccccc3)c3ccccc3)CC2)c1	none (no result: OPRM1-OPRD1 inv, HTR5A inv ctr, HTR5A ag, m5-HT2A agonist, MOR-DOR ag)
O=C(CNS(=O)(=O)c1ccccc1)OCC(=O)c1cccc([N+](=O)[O-])c1	OPRM1-OPRD1 inv 61.3 | MOR-DOR inv conf inactive | HTR5A inv ctr2 inactive
Cc1cccc(C)c1NC(=O)C(NC=O)c1ccc(Cl)cc1 (stereo unspecified)	OPRM1-OPRD1 inv 33.0 | MOR-DOR inv conf inactive | HTR5A inv ctr2 inactive
COc1ccc(N=Cc2[nH]c3ccccc3c2O)cc1	OPRM1-OPRD1 inv 29.9 | MOR-DOR inv conf inactive | HTR5A inv ctr2 inactive
O=C(/C=C/c1ccccc1)C1=C(O)C(=O)N(CCO)C1c1ccccc1[N+](=O)[O-] (stereo unspecified)	OPRM1-OPRD1 inv 52.0 | MOR-DOR inv conf inactive | HTR5A inv ctr2 inactive
CNC(=S)NNC(=O)c1sc2cc(C(F)(F)F)cnc2c1-c1ccccn1	OPRM1-OPRD1 inv 31.1 | MOR-DOR inv conf inactive | HTR5A inv ctr2 inactive
Cc1nnsc1C(=O)NNc1ccc(C(C)C)cc1	none
Cc1ccc(C(=O)COC(=O)CN2C(=O)C3CC=CCC3C2=O)cc1[N+](=O)[O-] (stereo unspecified)	OPRM1-OPRD1 inv 49.9 | MOR-DOR inv conf 47.7 | HTR5A inv ctr2 inactive
CN1CCN(S(=O)(=O)c2ccc(NC(=O)c3ccccc3Cl)cc2)CC1	none
COc1ccc(NC(=S)Nc2nc(CC(=O)Nc3ccccc3OC)cs2)cc1	OPRM1-OPRD1 inv 36.1 | MOR-DOR inv conf inactive | HTR5A inv ctr2 inactive
O=C(NNc1ccccc1)c1ccc(Cl)c(Cl)c1	OPRM1-OPRD1 inv 40.1 | MOR-DOR inv conf 53.8 | HTR5A inv ctr2 inactive
Cc1ccc(C(=O)NCC(=O)N(C)Cc2cccc(F)c2)s1	none
CC(=O)N(C)c1ccc(N=C2C(=O)Nc3ccccc32)cc1	OPRM1-OPRD1 inv 56.7 (no result: sPLA2-III inh) | MOR-DOR inv conf inactive | HTR5A inv ctr2 inactive
COc1ccc(-c2nc(-c3cccs3)c(-c3cccs3)[nH]2)cc1OC	OPRM1-OPRD1 inv 29.8 | MOR-DOR inv conf inactive | HTR5A inv ctr2 inactive
Clc1ccccc1N1CCN(C2=Nc3ccccc3Sc3ccccc32)CC1	none (no result: OPRM1-OPRD1 inv, HTR5A inv ctr, HTR5A ag, m5-HT2A agonist, MOR-DOR ag)
COC(=O)C[C@@H]1CC[C@@H]2[C@@H](COc3ccc(NC(=O)Nc4ccc(F)cc4)cc3C(=O)N2C)O1	none (no result: OPRM1-OPRD1 inv, HTR5A inv ctr, HTR5A ag, m5-HT2A agonist, MOR-DOR ag)
CC(=O)c1cc(-c2ccccc2)n(CC(=O)NCc2ccccc2Cl)c1C	none (no result: OPRM1-OPRD1 inv, HTR5A inv ctr, HTR5A ag, m5-HT2A agonist, MOR-DOR ag)
CC(C)C[C@H](NC(=O)C1CC1)C(=O)N1CCC[C@H]1C(=O)NCc1ccccc1	none (no result: OPRM1-OPRD1 inv, HTR5A inv ctr, HTR5A ag, m5-HT2A agonist, MOR-DOR ag)
COc1cccc(C(=O)NC(=S)Nc2nnn(C)n2)c1	OPRM1-OPRD1 inv 27.9 | MOR-DOR inv conf inactive | HTR5A inv ctr2 inactive
CCC[C@H]1[C@@H](OC(=O)NCc2ccc(C(F)(F)F)cc2)CC[C@@]23CCCN2C(=O)CCC[C@@H]13	none (no result: OPRM1-OPRD1 inv, HTR5A inv ctr, HTR5A ag, m5-HT2A agonist, MOR-DOR ag)
Cn1nnc(NC(=S)NC(=O)c2cccc3c(Cl)cccc23)n1	OPRM1-OPRD1 inv 31.4 | MOR-DOR inv conf inactive | HTR5A inv ctr2 inactive
O=C(Cc1ccccc1)OCC(=O)c1cccc([N+](=O)[O-])c1	OPRM1-OPRD1 inv 52.2 | MOR-DOR inv conf inactive | HTR5A inv ctr2 inactive
Cc1c(Cl)cccc1NC(=S)NCc1cccn1C	none
CN1C(=O)/C(=C2/C=Cc3ccccc3N2CCCS(=O)(=O)O)SC1=S	OPRM1-OPRD1 inv 31.8 | MOR-DOR inv conf inactive | HTR5A inv ctr2 inactive
S=C(Nc1cccc(Cl)c1)OCCN1CCCC12CCC(c1ccccc1)CC2 (stereo unspecified)	none (no result: OPRM1-OPRD1 inv, HTR5A inv ctr, HTR5A ag, m5-HT2A agonist, MOR-DOR ag)
CN(CCOC(=O)c1cc2ccccc2o1)C1CN(Cc2cn(Cc3ccccc3C(F)(F)F)nn2)S(=O)(=O)C1 (stereo unspecified)	none (no result: OPRM1-OPRD1 inv, HTR5A inv ctr, HTR5A ag, m5-HT2A agonist, MOR-DOR ag)
CN(C)CCC(=O)N1C/C(=C/c2ccccc2)C(=O)/C(=C\c2ccccc2)C1	OPRM1-OPRD1 inv 42.9 | MOR-DOR inv conf inactive | HTR5A inv ctr2 inactive
ON1C2CCCCC2N(O)C1c1ccccc1C(F)(F)F (stereo unspecified)	OPRM1-OPRD1 inv 43.8 | MOR-DOR inv conf inactive | HTR5A inv ctr2 inactive
CCCCNC(=O)C[C@H]1C[C@@]2(C(=O)OC)C(=C[C@H](C3CCCC3)O[C@@H]2C)N(CCc2ccc(OC)c(OC)c2)C1=O	none (no result: OPRM1-OPRD1 inv, HTR5A inv ctr, HTR5A ag, m5-HT2A agonist, MOR-DOR ag)
